In paper PMC11062922 (Nature Chemical Biology, 2023) one finds potency estimated from few doses data, which are given here for 15 compounds.

Holding throughout (set-up): species or system human, MV4-11 + K-562 + COLO205 + SK-N-BE2 + OVCAR-8
One assay concerns TGFBR1. The following applies: read-out: apparent Kd, n = 1.
A further assay concerns TEC. The following applies: read-out: apparent Kd, n = 1.
In the next assay the test system is MAP4K2. The following applies: read-out: apparent Kd, n = 1.
A further assay has as its system AKT3. The following applies: read-out: apparent Kd, compound concentrations: 100 nM and 1000 nM (sheet 'Samples'), n = 1.
In the next assay the test system is DDR1. The following applies: read-out: apparent Kd, compound concentrations: 100 nM and 1000 nM (sheet 'Samples'), n = 1.
For the next assay, the system named is ACVR1. The following applies: read-out: apparent Kd, n = 1.
For a further assay, the system named is RPS6KA1. The following applies: read-out: apparent Kd, compound concentrations: 100 nM and 1000 nM (sheet 'Samples'), n = 1.
For a further assay, the system named is CDK10. The following applies: read-out: apparent Kd, n = 1.
Another assay has as its system IKBKE. The following applies: read-out: apparent Kd; compound concentrations:100 nM and 1000 nM (sheet 'Samples'); n = 1.
The test system of the next assay is NEK9. The following applies: read-out: apparent Kd, n = 1.
A further assay deals with PIK3C3. The following applies: read-out: apparent Kd; compound concentrations:100 nM and 1000 nM (sheet 'Samples'); n = 1.
The next assay has as its system TP53RK. The following applies: read-out: apparent Kd; compound concentrations: 100 nM and 1000 nM (sheet 'Samples'), CATDS: 4.7970425138991198E-2; n = 1.
The test system of the next assay is AKT2. The following applies: read-out: apparent Kd; compound concentrations: 100 nM and 1000 nM (sheet 'Samples'), CATDS: 2.25042579106303E-2; n = 1.
In another assay the test system is MAP2K2. The following applies: read-out: apparent Kd, compound concentrations: 100 nM and 1000 nM (sheet 'Samples'), n = 1.
Another assay concerns MAP4K3. The following applies: read-out: apparent Kd; compound concentrations: 100 nM and 1000 nM (sheet 'Samples'), CATDS: 1.12434649854769E-2; n = 1.
The test system of the next assay is MAP4K5. The following applies: read-out: apparent Kd; compound concentrations: 100 nM and 1000 nM (sheet 'Samples'), CATDS: 1.5726732073661799E-2; n = 1.
The test system of a further assay is PIM2. The following applies: read-out: apparent Kd; compound concentrations: 100 nM and 1000 nM (sheet 'Samples'), CATDS: 8.9086191917804505E-3; n = 1.
The next assay concerns SLK. The following applies: read-out: apparent Kd; compound concentrations: 100 nM and 1000 nM (sheet 'Samples'), CATDS: 1.8680668627662898E-2; n = 1.
The test system of a further assay is STK11. The following applies: read-out: apparent Kd; compound concentrations: 100 nM and 1000 nM (sheet 'Samples'), CATDS: 1.6673452289140401E-2; n = 1.
The mark [1] stands for this setting: compound concentrations:100 nM and 1000 nM (sheet 'Samples').

Where two headings read alike, the source gives them in different places.

Turning to `Fc1ccc(-c2c(-c3ccncc3)[nH]c3cccnc23)cc1` [RO1153853-000], in the assay with TGFBR1 (compound concentrations: 100 nM and 1000 nM (sheet 'Samples'), CATDS: 5.3195917052411702E-2), the potency estimated from few doses is 1310 nM.

`O=C1NC(=O)C(N2CCc3ccccc32)=C1c1ccccc1Cl` [SB-373598]: the potency estimated from few doses in the assay on TEC (setting [1]) was 904 nM.

Take `Cc1cccc(Nc2nc(N[C@H]3CCCC[C@H]3N)ncc2C(N)=O)c1.Cl` [GSK986310C]: the potency estimated from few doses in the assay on MAP4K2 (setting [1]) is 2080 nM.

Take `CCn1c(-c2nonc2N)nc2c(C#CC(C)(C)O)nc(CN3CCCC3)cc21` [GSK1000163A]: the potency estimated from few doses in the assay with AKT3 (CATDS: 0.185643756681795) is 1430 nM.

For the compound `CCOC(=O)N1CCC(n2cnc(-c3ccc(F)cc3)c2-c2ccnc(N)n2)CC1` [SB-219952], the potency estimated from few doses in the assay on DDR1 (CATDS: 1.23341339187386E-2) was 531 nM; with TEC (compound concentrations: 100 nM and 1000 nM (sheet 'Samples'), CATDS: 8.8843344260598894E-3) it was 1200 nM.

Take `O=C1N=C(NCCc2ccc(Cl)cc2)S/C1=C\c1ccc2ncccc2c1` [RO4498479-000]: the potency estimated from few doses is 1230 nM in the assay with ACVR1 (compound concentrations: 100 nM and 1000 nM (sheet 'Samples'), CATDS: 7.5426922392671601E-3); 1320 nM in the assay with AKT3 (CATDS: 7.4016289423583202E-3); 1530 nM in the assay on DDR1 (CATDS: 7.1142371440619002E-3); 2010 nM in the assay on RPS6KA1 (CATDS: 6.6850452112440202E-3); 646 nM with TEC (compound concentrations: 100 nM and 1000 nM (sheet 'Samples'), CATDS: 9.3913889163932396E-3).

Regarding `Cl.ON=C1CCc2cc(-c3nc(C4CCNCC4)[nH]c3-c3ccncc3)ccc21` [SB-614067-R], the potency estimated from few doses with TGFBR1 (setting [1]) was 1170 nM.

Take `Cc1ccc(Nc2ccnc(Nc3ccc4c(c3)CS(=O)(=O)C4)n2)cc1O.Cl` [GW579362A]: the potency estimated from few doses in the assay with ACVR1 (compound concentrations: 100 nM and 1000 nM (sheet 'Samples'), CATDS: 3.1800553905839801E-2) is 1030 nM; in the assay on CDK10 (compound concentrations: 100 nM and 1000 nM (sheet 'Samples'), CATDS: 3.9153038455417302E-2) it was 602 nM.

Consider `COc1cccc2c(-c3ccncc3)c(-c3ccc(F)cc3)nn12` [GW468513X], for which the potency estimated from few doses in the assay on TGFBR1 (compound concentrations: 100 nM and 1000 nM (sheet 'Samples'), CATDS: 4.1244315663660498E-2) is 1080 nM.

For the compound `CN(c1ccc(NC(=O)NCCN2CCOCC2)cc1)c1ccnc(Nc2ccc(CS(C)(=O)=O)cc2)n1.Cl` [GW830365A], in the assay with DDR1 (CATDS: 4.92942958534755E-2), the potency estimated from few doses was 1360 nM.

Turning to `CN(C)CC(O)COc1ccc(Nc2nccc(-c3cnn4nc(N5CCOCC5)ccc34)n2)cc1` (stereo not drawn) [GW767488X], the potency estimated from few doses is 455 nM in the assay with ACVR1 (setting [1]); 1360 nM with CDK10 (setting [1]); 2010 nM with IKBKE; 314 nM in the assay with NEK9 (setting [1]); 581 nM with PIK3C3.

`CCCc1cc(N2CCCN(C)CC2)nc2sc3c(N)ncnc3c12` [BI00604564]: the potency estimated from few doses in the assay with AKT3 (CATDS: 0.13900414431421401) was 1920 nM.

As to `O=C1N=C(NCc2cccs2)O/C1=C\c1ccc2ncccc2c1` [RO4624208-000], the potency estimated from few doses in the assay on TP53RK is 1610 nM.

Consider `c1cnn2ncc(-c3ccnc(Nc4ccc5c(c4)OCCO5)n3)c2c1` [GW806290X], for which the potency estimated from few doses is 1300 nM with AKT2; 1770 nM in the assay with AKT3 (CATDS: 2.0651194958325798E-2); 1530 nM with MAP2K2 (CATDS: 2.1479851181110499E-2); 1030 nM in the assay with NEK9 (compound concentrations: 100 nM and 1000 nM (sheet 'Samples'), CATDS: 2.42273764121115E-2).

As for `O=C(O)C(F)(F)F.O=c1[nH]ccc2nc(N[C@@H]3CCNC3)nc(Nc3ccc4c(c3)S(=O)(=O)CC4)c12` [GSK2181306A], the potency estimated from few doses is 729 nM in the assay with CDK10 (compound concentrations: 100 nM and 1000 nM (sheet 'Samples'), CATDS: 1.0545767640912401E-2); 1620 nM in the assay on MAP2K2 (CATDS: 8.3394959268462601E-3); 121 nM in the assay with MAP4K2 (compound concentrations: 100 nM and 1000 nM (sheet 'Samples'), CATDS: 2.4699396499264999E-2); 612 nM in the assay on MAP4K3; 283 nM with MAP4K5; 1250 nM in the assay with PIM2. Moreover, the potency estimated from few doses was 1440 nM in the assay with RPS6KA1 (CATDS: 8.5840482500919892E-3), 201 nM in the assay with SLK and 251 nM in the assay with STK11.
